Values joined by “and” are separate entries in the source; they are usually repeats but may differ in a detail not shown here. Equal values may be shown once. Inconclusive results are not listed. A structure can be active in one record and inactive in another. Active and inactive are the calls of the source. The calls were made as follows: active = hit-call score of the fitted dose curve at least 0.9, where 1 is the maximum; inconclusive = response in the unintended direction; inactive = score below 0.9.

Sequence of Cellular tumor antigen p53 (Homo sapiens) (P04637 whole entry, looked up): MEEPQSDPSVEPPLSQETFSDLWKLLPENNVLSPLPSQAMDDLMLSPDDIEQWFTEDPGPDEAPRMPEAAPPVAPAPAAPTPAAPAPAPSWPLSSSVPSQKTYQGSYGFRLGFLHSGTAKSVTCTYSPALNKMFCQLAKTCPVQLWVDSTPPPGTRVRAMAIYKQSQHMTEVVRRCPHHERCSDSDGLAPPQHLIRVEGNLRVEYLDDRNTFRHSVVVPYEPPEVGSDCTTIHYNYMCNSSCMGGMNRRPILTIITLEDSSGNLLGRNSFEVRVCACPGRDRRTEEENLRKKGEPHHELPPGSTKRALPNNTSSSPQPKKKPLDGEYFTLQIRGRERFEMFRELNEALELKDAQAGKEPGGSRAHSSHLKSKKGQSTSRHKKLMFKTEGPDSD

Tested on in the first test: not listed separately
Kind of test: TOX21_p53_BLA_p5_viability: Viability Assessment in the Tox21 HCT-116 p53 Agonism Beta-lactamase Assay, Phase 5 (AID 2283600). The essentials: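 4000 cells/well; 5 h pre-incubation; DMSO compounds pin-transferred, 217-fold dilution; 16 h, 37C/5% CO2; CCF4-AM 2 h RT; CellTiter-Glo 30 min RT; luminescence.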
As to `Clc1ccc(C(c2ccccc2Cl)C(Cl)Cl)cc1` (configuration not stated), the AC50 is 72.7 µM (active) and 35.9 µM (active).
For `CCN(CCN)c1cccc(C)c1`, the compound was classed as inactive.
Turning to `NCCNc1cccc2ccccc12`, the outcome was inactive.
With `CCCCC(CC)COC(=O)c1ccc(O)cc1` (configuration not stated), the AC50 is 56.6 µM (active) and 66.6 µM (active).
For `C=C1CC[C@H](O)C/C1=C/C=C1\CCC[C@]2(C)[C@@H]([C@H](C)/C=C/[C@H](C)C(C)C)CC[C@@H]12`, the AC50 is 79.6 µM (active) and the compound was called inactive.
Consider `Nc1ccc2c(O)cc(S(=O)(=O)O)cc2c1`, for which the compound was classed as inactive.
The same measure, in the same setting: the same measure for `Cc1c(OCC(F)(F)F)ccnc1CS(=O)c1nc2ccccc2[nH]1` (configuration not stated): “inactive”.
Regarding `COc1ccc(CCN2CCC(Nc3nc4ccccc4n3Cc3ccc(F)cc3)CC2)cc1`, the AC50 is 25.7 µM (active) and 40.5 µM (active).
Turning to `Oc1c(Cl)cc(Cl)c(Cl)c1Cc1c(O)c(Cl)cc(Cl)c1Cl`, the outcome was inactive.
Still for that read-out and setting: the same measure for `CC1CC(O)CC(C)(C)C1` (configuration not stated): “inactive”.
For the compound `CCCC1O[C@@H]2C[C@H]3[C@@H]4CCC5=CC(=O)C=C[C@]5(C)[C@H]4[C@@H](O)C[C@]3(C)[C@]2(C(=O)CO)O1` (some centres not stated), the compound was called inactive.
On the same count and under the same terms, the same measure for `CC(=O)Nc1ccc(C(=O)CCl)cc1`: “inactive”.

A further test addresses Cellular tumor antigen p53 (Homo sapiens) (UniProt P04637). Kind of test: TOX21_p53_BLA_p4_ratio: Tox21 HCT-116 p53 Agonism Beta-lactamase Assay, Ratio, Phase 4 (AID 2283601). Summed up: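 HCT116 cells carrying an inducible beta-lactamase reporter were plated at 4000 cells/well, rested 5 h, then exposed to compounds in DMSO (217-fold dilution) for 16 h at 37C. CCF4-AM substrate was loaded 2 h at room temperature; 460/530 nm emission ratio scored gain-of-signal versus DMSO.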
Regarding `CC(C)(C)CC(C)(C)c1ccc(OCCOCC[N+](C)(C)Cc2ccccc2)cc1`, the AC50 was 70.9 µM (active) and 42.1 µM (active).
The same measure, in the same setting: the same measure for `Clc1ccc(C(c2ccccc2Cl)C(Cl)Cl)cc1` (configuration not stated): 82.4 µM (active) and 36.6 µM (active).
With `NCCNc1cccc2ccccc12`, the result was inactive.
As for `CCCCC(CC)COC(=O)c1ccc(O)cc1` (configuration not stated), the AC50 was 86 µM (active) and 72.3 µM (active).
Turning to `C=C1CC[C@H](O)C/C1=C/C=C1\CCC[C@]2(C)[C@@H]([C@H](C)/C=C/[C@H](C)C(C)C)CC[C@@H]12`, the outcome was inactive.
As to `Nc1ccc2c(O)cc(S(=O)(=O)O)cc2c1`, the concentration at half-maximal activity (AC50) was 46.1 µM (active) and 16 µM (active).
With `Cc1c(OCC(F)(F)F)ccnc1CS(=O)c1nc2ccccc2[nH]1` (configuration not stated), the result was inactive.
For `COc1ccc(CCN2CCC(Nc3nc4ccccc4n3Cc3ccc(F)cc3)CC2)cc1`, the half-maximal activity concentration (AC50) is 32.5 µM (active) and 43.3 µM (active).
On the same count and under the same terms, the same measure for `Oc1c(Cl)cc(Cl)c(Cl)c1Cc1c(O)c(Cl)cc(Cl)c1Cl`: 42.2 µM (active) and 43.5 µM (active) and 6.65 µM (active).
The same measure, in the same setting: the same measure for `CN(C)CCOc1ccc(/C(=C(/CCCl)c2ccccc2)c2ccccc2)cc1`: 72.9 µM (active) and 39 µM (active).
For `CC1CC(O)CC(C)(C)C1` (configuration not stated), the result was inactive.
Still for that read-out and setting: the same measure for `CCCC1O[C@@H]2C[C@H]3[C@@H]4CCC5=CC(=O)C=C[C@]5(C)[C@H]4[C@@H](O)C[C@]3(C)[C@]2(C(=O)CO)O1` (some centres not stated): “inactive”.
With `CC(=O)Nc1ccc(C(=O)CCl)cc1`, the AC50 is 79.4 µM (active) and the outcome was inactive.
